Compound activity: PubChem, The Scripps Research Institute Molecular Screening Center
This is a sample that favours compounds with a hit; in the whole collection about 3.5% have one here.
GPR151 activ = human GPR151 activation; 650,000 tested, 1% active; activation, % at 11.2 µM; Q8TDV0; AID 1508602; PathHunter beta-arrestin GPR151 cells, luminescence; in the data active = activation above about 4.9%
Target sequence (Q8TDV0 whole entry, looked up): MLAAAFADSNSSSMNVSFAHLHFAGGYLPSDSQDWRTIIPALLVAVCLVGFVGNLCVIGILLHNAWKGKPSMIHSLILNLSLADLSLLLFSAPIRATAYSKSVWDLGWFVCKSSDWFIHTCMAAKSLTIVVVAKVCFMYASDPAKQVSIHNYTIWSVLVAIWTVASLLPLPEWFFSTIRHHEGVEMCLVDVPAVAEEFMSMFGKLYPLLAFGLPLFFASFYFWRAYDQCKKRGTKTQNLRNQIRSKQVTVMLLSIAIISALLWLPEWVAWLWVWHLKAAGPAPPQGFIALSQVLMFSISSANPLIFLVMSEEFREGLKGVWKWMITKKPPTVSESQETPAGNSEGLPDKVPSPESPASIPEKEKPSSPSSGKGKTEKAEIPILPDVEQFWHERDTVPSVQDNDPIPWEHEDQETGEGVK
TEAD-YAP inh = TEAD-YAP interaction inhibition. HEK-TIYL cells, TEAD-Gal4/YAP UAS-luciferase luminescence. inhibition, % at 9.12 µM. 640,000 tested, 1.4% active; in the data active = inhibition above about 32%
MITF inh = inhibitors of human MITF. O75030. inhibition, % at 2.6 µM. AlphaScreen MITF homodimerization, bead proximity signal. AID 1259374. 650,000 tested, 0.91% active; in the data active = inhibition above about 50%
FBW7 act = activators of human E3 ligase FBW7; 650,000 tested, 0.13% active; AlphaScreen FBW7–phospho-cyclin E peptide binding, activator screen; Q969H0; normalized activity (activation), % at 26.1 µM; in the data active = normalized activity above about 1.9%;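 also: purified mutant Fbw7 with reduced substrate affinity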
Each line names hits and unclear results; the compound was inactive in the other large screens.

Cc1ccc(C(=O)NCc2cccnc2)c(NCc2cccnc2)n1	none
Cc1ccc(NC(=O)c2cnn3c(C(F)(F)F)cc(-c4ccco4)nc23)cc1	none
COc1cccc(-c2nnc(SCC(=O)Nc3ccccc3OC)n2-n2cccc2)c1	TEAD-YAP inh 50
COc1cc(Br)cc(/C=N/NC(=O)c2ccc(F)cc2)c1O	none
COCCNc1ccc2ncc(-c3cccc(NC(C)=O)c3)n2n1	TEAD-YAP inh 56
CC(C)CC(=O)NS(=O)(=O)c1ccc(NC(=O)c2ccc(Cl)cc2)cc1	none
COc1cccc(-c2nc(CSc3nnc(NC(C)C)s3)cs2)c1OC	none
COc1cc(C(=O)/C=C/Nc2ccccc2C(N)=O)cc(OC)c1OC	TEAD-YAP inh 38
CC(=O)Oc1ccc2cc(-c3ccc4c(c3)OCCO4)c(=O)oc2c1	TEAD-YAP inh 63
Oc1ccc(Br)cc1C1CC(c2cccc(Br)c2)=NC(c2ccc(F)c(Br)c2)N1 (centres undefined)	TEAD-YAP inh 31.9
COc1cc(C(=O)N/N=C2/CCCc3ccccc32)cc(OC)c1OC	TEAD-YAP inh 60
O=C(COc1ccccc1)Nc1cccc2cccc(NC(=O)COc3ccccc3)c12	none
COc1cc([N+](=O)[O-])ccc1NC(=O)Nc1cc(OC)c(OC)c(OC)c1	none
C=CCc1cc(C)ccc1OCCCCNCCO	none
O=[N+]([O-])c1ccc(N/N=C/C=C/c2ccccc2O)cc1	none
O=C(Nc1cccc(Cl)c1)c1cc2ccccc2cc1O	none
O=C(CSc1nnc2ccc(-c3ccc(F)cc3)nn12)NCCc1ccccc1	none
CC(C)OC(=O)c1c(NC(=O)c2cc3n(n2)C(C(F)(F)F)CC(c2ccc(Br)cc2)N3)sc2c1CCCC2 (centres undefined)	none
O=C(NCCCn1ccnc1)C1CC12CCN(C(=O)C1(c3ccccc3)CCCCC1)CC2 (centres undefined)	TEAD-YAP inh 38
Cc1ncc2c(NCCN(C)C)nc3ccccc3n12	TEAD-YAP inh 46
Cc1ccc(S(=O)(=O)N(CC(=O)NCC2CCCO2)c2ccccc2Cl)cc1 (centres undefined)	none
Cc1ccc(C(=O)[C@@H]2[C@@H](c3ccsc3)C(C#N)(C#N)[C@H]3C=Cc4ccccc4N23)cc1	none
COC(=O)C1=C(C)N(C)C(C)=C(C(=O)OC)C1c1ccccc1OC	none
O=c1ccc2cc(S(=O)(=O)NCc3ccco3)ccc2o1	none
CCOc1ccc(C(=O)Nc2nc3ccccc3s2)cc1	TEAD-YAP inh 57
O=C(/C=C/c1cccc(Br)c1)Nc1cccc([N+](=O)[O-])c1	none
CCOC(=O)c1c(-c2ccc(C)cc2)csc1NC(=O)CN1CCOCC1	none
O=C(CSc1nc2cc(C(=O)NCC3CCCO3)ccc2c(=O)n1Cc1ccco1)NC1CCCC1 (centres undefined)	none
O=C1C(=O)N(Cc2ccc(Br)cc2)c2ccc([N+](=O)[O-])cc21	TEAD-YAP inh 32.6
CNC(=O)Cc1nc2ccccc2n1CC(=O)Nc1cccc(C(C)=O)c1	none
CCn1c(=N)c(C(=O)NC2CCCC2)cc2c(=O)n3cccc(C)c3nc21	none
COc1ccc2cc(CN(Cc3ccccc3)C(=O)c3ccncc3)c(=O)[nH]c2c1	TEAD-YAP inh 51
Nc1nccc(-c2ccc3nc(C4COc5ccc(C(=O)NCCc6cccnc6)cc5C4)[nH]c3c2)n1 (centres undefined)	FBW7 act 4.2
Cc1cc(C(=O)N/N=C/c2ccc(OC(F)F)cc2)c2ccccc2n1	TEAD-YAP inh 55
Cc1cccc(C(=O)NNC(=O)/C=C/c2cccc([N+](=O)[O-])c2)c1	none
COc1ccc2nc(NC(=O)c3cc([N+](=O)[O-])ccc3Cl)sc2c1	TEAD-YAP inh 33
COc1cc(CN2CCN(Cc3cccc(OC)c3OC)CC2)cc(OC)c1	none
CN(C)c1ncc(/C=C2/C(=O)NC(=O)N(Cc3ccco3)C2=O)cn1	MITF inh 79
COc1ccc(CCn2c(C)cc(C(=O)CSc3nc(N)cc(=O)[nH]3)c2C)cc1	TEAD-YAP inh 33.1
COc1cc(/C=C(/C#N)C(=O)Nc2ccc(O)cc2)cc(I)c1O	TEAD-YAP inh 50
CC1=NN(c2ccccc2)C(=O)C1C(c1ccc([N+](=O)[O-])cc1)C(C#N)C#N (centres undefined)	none
COc1ccc(C2C(C#N)=C(N)Oc3n[nH]c(C)c32)c(OC)c1OC (centres undefined)	none
CC(C)C[C@@H]1NC(=O)[C@H]2CN(C(=O)c3ccccc3Cl)CCN2C1=O	none
Cc1c(Cc2ccc3c(c2)OCO3)sc(NC(=O)c2ccc([N+](=O)[O-])o2)c1C#N	none
CCCc1nc2ccccc2n1C(=O)CCC(=O)O	none
COc1ccccc1N1CCN(C(=O)C2CC(=O)c3ccccc32)CC1 (centres undefined)	none
C=CCNc1nc2c(c(=O)n(C)c(=O)n2C)n1CCC(C)C	TEAD-YAP inh 33
COc1cc(C(=O)NN2C(=O)c3ccccc3C2=O)cc(OC)c1OC	TEAD-YAP inh 52
O=C(NCc1ccccc1F)C1CC(Cc2ccccc2)=NO1 (centres undefined)	none
COc1ccc(O)c(C(=O)CC(=O)c2ccccc2)c1	TEAD-YAP inh 55
O=C(c1ccccc1[N+](=O)[O-])N1CCN(c2ccc(F)cc2)CC1	none
NC(=O)c1ccccc1Nc1cc(NC(=O)Cc2ccc(CN3CCOCC3)cc2)ncc1Cl	TEAD-YAP inh 99
CC1CC(C)CN(S(=O)(=O)c2ccc(Sc3ccc(F)cc3)c(C(=O)N3CCC4(CC3)OCCO4)c2)C1 (centres undefined)	none
CCOC(=O)c1cccc(C(=O)NC2=NN(c3ccccc3)C(=O)C2)n1	FBW7 act 51
COc1ccc(/C(C)=N\NC(=O)c2ccccc2O)c(OC)c1	TEAD-YAP inh 85
O=C1NN(c2ccc(F)c(Cl)c2)C(=O)/C1=C\c1ccc(Br)cc1	none
O=[N+]([O-])c1cc(Cl)cc(/C=N/Nc2nnc3c(n2)[nH]c2ccccc23)c1O	none
Cc1oc2cc(OCCN3CCOCC3)ccc2c(=O)c1-c1ccc(Br)cc1	TEAD-YAP inh 37
CCOC(=O)c1nnn(-c2cc(Cl)ccc2OC)c1C(=O)OCC	none
O=C(Nc1ccc(-c2ccn[nH]2)cc1)c1cccnc1	TEAD-YAP inh 79
CCOC(=O)c1nnn(-c2nonc2N)c1CN(CC)c1ccccc1	none
CCOc1cc(C2C3=C(CC(C)(C)CC3=O)OC3=C2C(=O)CC(C)(C)C3)ccc1OCc1ccc(F)cc1	none
c1ccc(-c2nc(NCc3nc4ccccc4[nH]3)c3ncn(-c4ccsc4)c3n2)cc1	TEAD-YAP inh 58
O=C(Nc1sccc1C(=O)Nc1cccc([N+](=O)[O-])c1)c1ccco1	TEAD-YAP inh 39
Cc1ccccc1N=Cc1sc2ccccc2c1O	TEAD-YAP inh 53
COc1cc(/C=C/C(=O)Nc2ccc3nc(N4CCN(c5ncccn5)CC4)cc(C)c3c2)cc(OC)c1OC	TEAD-YAP inh 42
O=C(NCCOc1ccccc1)c1cccc(Nc2ccc(N3CCOCC3)cc2)n1	TEAD-YAP inh 47
O=C(c1ccc(S(=O)(=O)c2cccc(Cl)c2)c([N+](=O)[O-])c1)N1CCOCC1	TEAD-YAP inh 32
Fc1ccc(C2=NNC(=NC3CC3)SC2)cc1F	TEAD-YAP inh 65
O=[N+]([O-])c1cccc(C2Nc3ccc4ccccc4c3C3C=CCC32)c1 (centres undefined)	TEAD-YAP inh 40
CC(C)N1CCN(Cc2cccc(OCCO)c2)CC1CCO (centres undefined)	none
